What all share (assay): DAPPL (digital affinity profiling via proximity ligation, sequencing); 10 mM Tris-HCl pH 7.5, 50 mM NaCl, 1 mM DTT, 4% glycerol, room temperature, 30 min; GST-TFs on glutathione beads, 16-mer random dsDNA library, 0.1% formaldehyde crosslink after washing; high values mean tight binding
Conditions in all cases: protein: recombinant; tags: N-terminal GST; dsDNA, one strand shown

For one experiment, the target named is SPIB (Homo sapiens, UniProt Q01892 1-262). In a few lines:
(§1)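 Binding signal is given per hexamer as its read frequency for a factor divided by its frequency in the tag-only sample. GST-fused human transcription factors were expressed in yeast, captured on glutathione beads, barcoded with DNA and pooled with that sample, then incubated with 200 nmole of a 16-mer random double-stranded DNA library in Tris/NaCl/DTT/glycerol buffer for 30 min at room temperature. The pools were then washed, crosslinked, proximity-ligated, amplified by PCR and sequenced on an Illumina NextSeq500.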

The next experiment has as its target T1, SPIC (Homo sapiens, UniProt Q8N5J4 1-248).
T1 sequence: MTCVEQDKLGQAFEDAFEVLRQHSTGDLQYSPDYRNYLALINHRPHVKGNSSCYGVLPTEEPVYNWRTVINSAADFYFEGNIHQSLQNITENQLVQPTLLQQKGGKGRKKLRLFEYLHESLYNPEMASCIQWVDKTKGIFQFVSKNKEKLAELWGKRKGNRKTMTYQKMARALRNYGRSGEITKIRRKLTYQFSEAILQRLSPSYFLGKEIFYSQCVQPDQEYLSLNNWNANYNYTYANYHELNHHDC
In a few lines:
as §1

A further experiment addresses ELF4 (Homo sapiens, UniProt Q99607 1-663). In a few lines:
as §1

The next experiment addresses T2, ELK4 (Homo sapiens, UniProt P28324-2 1-405).
T2 sequence: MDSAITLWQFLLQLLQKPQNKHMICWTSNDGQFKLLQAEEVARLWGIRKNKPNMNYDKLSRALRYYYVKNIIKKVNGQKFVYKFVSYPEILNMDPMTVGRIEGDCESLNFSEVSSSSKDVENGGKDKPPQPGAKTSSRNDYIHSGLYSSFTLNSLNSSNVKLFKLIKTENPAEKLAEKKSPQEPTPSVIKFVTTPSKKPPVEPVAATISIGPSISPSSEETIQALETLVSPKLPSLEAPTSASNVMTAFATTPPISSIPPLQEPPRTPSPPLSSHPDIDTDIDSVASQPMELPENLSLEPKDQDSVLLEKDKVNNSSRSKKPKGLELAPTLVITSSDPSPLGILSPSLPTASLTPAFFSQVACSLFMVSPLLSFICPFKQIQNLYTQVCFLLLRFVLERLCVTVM
In a few lines: as §1

A further experiment has as its target T3, ELF3 (Homo sapiens, UniProt P78545 1-371).
T3 sequence: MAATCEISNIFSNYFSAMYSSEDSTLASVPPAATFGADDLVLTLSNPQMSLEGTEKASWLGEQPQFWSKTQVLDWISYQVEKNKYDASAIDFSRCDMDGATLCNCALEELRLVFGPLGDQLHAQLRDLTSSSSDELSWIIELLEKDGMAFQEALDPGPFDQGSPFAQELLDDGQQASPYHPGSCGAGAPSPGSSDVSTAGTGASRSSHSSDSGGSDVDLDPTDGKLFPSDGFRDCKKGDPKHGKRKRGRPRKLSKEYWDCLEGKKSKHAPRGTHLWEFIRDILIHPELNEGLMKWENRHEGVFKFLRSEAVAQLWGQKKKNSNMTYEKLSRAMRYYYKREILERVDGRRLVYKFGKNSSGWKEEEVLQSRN
In a few lines:
as §1

The next experiment concerns the target T4, ETS2 (Homo sapiens, UniProt P15036 1-469).
T4 sequence: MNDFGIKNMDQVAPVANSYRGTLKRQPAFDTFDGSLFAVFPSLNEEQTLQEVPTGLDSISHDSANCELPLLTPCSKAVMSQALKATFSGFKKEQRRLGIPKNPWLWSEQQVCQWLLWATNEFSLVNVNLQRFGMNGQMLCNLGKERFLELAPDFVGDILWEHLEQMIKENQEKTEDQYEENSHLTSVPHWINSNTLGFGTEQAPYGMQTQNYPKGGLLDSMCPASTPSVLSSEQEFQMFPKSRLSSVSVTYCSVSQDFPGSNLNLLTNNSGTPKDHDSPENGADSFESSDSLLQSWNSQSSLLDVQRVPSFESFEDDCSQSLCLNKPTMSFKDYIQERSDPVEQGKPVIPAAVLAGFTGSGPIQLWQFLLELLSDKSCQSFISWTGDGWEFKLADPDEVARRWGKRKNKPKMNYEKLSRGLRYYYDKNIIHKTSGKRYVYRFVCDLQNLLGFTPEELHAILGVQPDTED
The essentials:
as §1

The target in the next experiment is T5, ETV3 (Homo sapiens, UniProt P41162-2 1-143).
T5 sequence: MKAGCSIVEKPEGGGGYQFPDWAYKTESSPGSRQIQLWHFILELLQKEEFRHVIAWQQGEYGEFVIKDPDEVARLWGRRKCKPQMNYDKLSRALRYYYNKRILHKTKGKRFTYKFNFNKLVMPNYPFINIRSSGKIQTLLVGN
The essentials:
as §1

In a further experiment the target is T6, GABPA (Homo sapiens, UniProt Q06546 1-454).
T6 sequence: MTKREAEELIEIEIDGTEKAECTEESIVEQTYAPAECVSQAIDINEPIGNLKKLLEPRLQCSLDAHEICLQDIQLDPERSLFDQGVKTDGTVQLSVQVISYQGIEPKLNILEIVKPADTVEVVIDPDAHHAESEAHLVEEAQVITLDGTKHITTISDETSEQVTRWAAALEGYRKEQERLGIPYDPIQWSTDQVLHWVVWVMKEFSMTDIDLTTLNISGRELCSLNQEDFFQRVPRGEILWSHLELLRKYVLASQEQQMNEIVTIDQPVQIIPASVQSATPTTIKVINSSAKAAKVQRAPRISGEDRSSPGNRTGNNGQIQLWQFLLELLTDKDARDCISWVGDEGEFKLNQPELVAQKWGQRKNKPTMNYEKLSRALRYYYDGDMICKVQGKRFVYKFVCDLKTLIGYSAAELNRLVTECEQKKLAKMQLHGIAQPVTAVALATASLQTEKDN
In a few lines:
as §1

For the next experiment, the target named is T7, ELK3 (Homo sapiens, UniProt P41970 1-407).
T7 sequence: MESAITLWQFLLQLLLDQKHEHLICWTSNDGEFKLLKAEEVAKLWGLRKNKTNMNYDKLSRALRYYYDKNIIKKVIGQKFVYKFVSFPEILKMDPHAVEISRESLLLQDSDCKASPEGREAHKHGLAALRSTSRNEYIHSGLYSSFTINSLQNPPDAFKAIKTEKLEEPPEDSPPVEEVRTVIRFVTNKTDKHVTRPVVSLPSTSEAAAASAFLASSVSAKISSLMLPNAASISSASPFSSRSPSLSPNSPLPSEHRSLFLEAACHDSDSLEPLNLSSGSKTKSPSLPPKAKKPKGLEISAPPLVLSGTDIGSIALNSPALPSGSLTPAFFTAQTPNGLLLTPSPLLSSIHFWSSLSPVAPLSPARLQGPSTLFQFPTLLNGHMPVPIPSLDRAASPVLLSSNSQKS
In a few lines: as §1

In the next experiment the target is T8, FEV (Homo sapiens, UniProt Q99581 1-238).
T8 sequence: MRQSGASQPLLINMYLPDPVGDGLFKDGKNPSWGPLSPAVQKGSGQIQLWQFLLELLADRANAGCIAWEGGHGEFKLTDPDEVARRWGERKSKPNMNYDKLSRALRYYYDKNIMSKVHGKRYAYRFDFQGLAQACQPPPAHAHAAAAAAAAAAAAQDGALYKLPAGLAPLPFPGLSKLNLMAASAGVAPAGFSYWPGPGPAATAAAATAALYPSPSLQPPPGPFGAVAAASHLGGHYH
In a few lines:
as §1

The target of another experiment is ETV6 (Homo sapiens, UniProt P41212 1-452). The essentials:
as §1

A further experiment concerns the target T9, ETV2 (Homo sapiens, UniProt O00321 1-342).
T9 sequence: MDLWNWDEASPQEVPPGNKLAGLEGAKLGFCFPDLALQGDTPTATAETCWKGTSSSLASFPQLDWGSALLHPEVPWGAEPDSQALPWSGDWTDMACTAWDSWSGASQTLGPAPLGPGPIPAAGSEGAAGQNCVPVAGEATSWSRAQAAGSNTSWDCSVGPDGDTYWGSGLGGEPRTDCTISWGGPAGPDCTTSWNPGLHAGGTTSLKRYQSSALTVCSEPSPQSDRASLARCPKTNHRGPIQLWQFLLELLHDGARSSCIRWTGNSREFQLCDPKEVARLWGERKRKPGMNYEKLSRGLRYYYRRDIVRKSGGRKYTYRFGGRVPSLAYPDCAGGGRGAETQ
In a few lines: as §1

Chain of ELF4 (Q99607 whole entry): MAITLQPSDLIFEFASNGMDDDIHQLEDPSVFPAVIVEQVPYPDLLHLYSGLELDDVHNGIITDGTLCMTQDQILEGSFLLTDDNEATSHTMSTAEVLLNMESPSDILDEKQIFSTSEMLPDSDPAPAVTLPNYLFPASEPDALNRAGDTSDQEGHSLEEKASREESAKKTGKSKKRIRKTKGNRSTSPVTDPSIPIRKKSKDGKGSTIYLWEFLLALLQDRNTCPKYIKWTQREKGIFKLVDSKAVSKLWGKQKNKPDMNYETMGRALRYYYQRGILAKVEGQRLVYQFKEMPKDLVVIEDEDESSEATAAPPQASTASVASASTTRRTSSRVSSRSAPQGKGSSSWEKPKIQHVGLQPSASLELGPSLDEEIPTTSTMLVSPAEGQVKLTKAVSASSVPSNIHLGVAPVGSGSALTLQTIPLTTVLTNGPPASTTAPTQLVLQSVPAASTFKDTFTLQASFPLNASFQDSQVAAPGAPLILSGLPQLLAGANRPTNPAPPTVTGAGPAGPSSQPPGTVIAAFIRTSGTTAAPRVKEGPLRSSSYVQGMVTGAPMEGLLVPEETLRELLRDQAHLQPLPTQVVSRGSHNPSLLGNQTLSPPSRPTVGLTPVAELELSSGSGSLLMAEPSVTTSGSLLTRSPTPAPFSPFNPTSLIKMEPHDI
Chain of ETV6 (P41212 whole entry): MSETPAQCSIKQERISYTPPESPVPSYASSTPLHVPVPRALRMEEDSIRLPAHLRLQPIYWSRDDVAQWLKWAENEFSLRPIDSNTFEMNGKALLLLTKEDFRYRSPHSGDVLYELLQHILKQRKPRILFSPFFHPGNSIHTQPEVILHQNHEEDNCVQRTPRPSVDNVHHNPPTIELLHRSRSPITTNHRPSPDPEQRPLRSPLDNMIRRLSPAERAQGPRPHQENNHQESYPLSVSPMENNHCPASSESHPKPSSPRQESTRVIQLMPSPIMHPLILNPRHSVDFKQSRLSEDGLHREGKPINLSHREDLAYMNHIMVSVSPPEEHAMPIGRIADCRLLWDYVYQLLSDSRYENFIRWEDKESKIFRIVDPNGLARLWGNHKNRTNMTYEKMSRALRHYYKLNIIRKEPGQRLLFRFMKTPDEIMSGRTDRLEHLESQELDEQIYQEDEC
Chain of SPIB (Q01892 whole entry, the tested form may be a part): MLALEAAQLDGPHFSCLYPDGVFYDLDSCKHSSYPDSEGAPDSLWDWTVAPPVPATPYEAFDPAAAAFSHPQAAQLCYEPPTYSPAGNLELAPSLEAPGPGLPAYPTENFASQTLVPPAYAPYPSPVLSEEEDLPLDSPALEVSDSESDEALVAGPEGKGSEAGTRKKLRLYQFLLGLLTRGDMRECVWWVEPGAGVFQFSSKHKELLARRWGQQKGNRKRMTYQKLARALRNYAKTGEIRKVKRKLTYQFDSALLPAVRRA

In the case of GTATGA, the binding signal in the experiment with SPIB was 1.05 fold enrichment (6-mer frequency, TF over GST control); with SPIC, 1.09 fold enrichment (6-mer frequency, TF over GST control); with ELF4 it was 1.03 fold enrichment (6-mer frequency, TF over GST control); with ELK4, 1.01 fold enrichment (6-mer frequency, TF over GST control); with ELF3 it was 1.02 fold enrichment (6-mer frequency, TF over GST control); with ETS2 it was 1.01 fold enrichment (6-mer frequency, TF over GST control). The binding signal in the experiment with ETV3 is 1.02 fold enrichment (6-mer frequency, TF over GST control).
For GCGCCG, the binding signal was 1.03 fold enrichment (6-mer frequency, TF over GST control) with GABPA; 1.02 fold enrichment (6-mer frequency, TF over GST control) with ELK3; 1.05 fold enrichment (6-mer frequency, TF over GST control) in the experiment with FEV; 1.1 fold enrichment (6-mer frequency, TF over GST control) with SPIC; 1.03 fold enrichment (6-mer frequency, TF over GST control) in the experiment with ELF4; 1.03 fold enrichment (6-mer frequency, TF over GST control) in the experiment with ELK4. Besides, the binding signal with ETV6 was 1.05 fold enrichment (6-mer frequency, TF over GST control).
Regarding AGATGG, the binding signal is 1.1 fold enrichment (6-mer frequency, TF over GST control) with SPIC and 1.02 fold enrichment (6-mer frequency, TF over GST control) with ETV2.
GTGCCG: the binding signal is 1.03 fold enrichment (6-mer frequency, TF over GST control) in the experiment with SPIC and 1.01 fold enrichment (6-mer frequency, TF over GST control) with ETV2.

These data come from paper PMC7862700, “An all-to-all approach to the identification of sequence-specific readers for epigenetic DNA modifications on cytosine”.
